{"source": "PubChem BioAssay AID651903", "about": "(Broad Institute, 2012)", "note": "The campaign covered roughly 22,000 compounds. About 1,100 (5%) were called active. Shown is part of a subset that was picked to be rich in actives. Values without a mark were called inactive. Cut-off read from the data, not from the text of the source: active = activity score above about 55%; inconclusive = no clear call, values can overlap the other calls; inactive = below that.", "data": [{"assay": "inhibitors of intracellular Trypanosoma cruzi, primary screen, cell-based, plate reader, single point, set 2 (AID 651903);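 note: parasites and compound incubated about four days before reading; 0% = median of neutral control wells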", "conditions": "intracellular Trypanosoma cruzi in host cells, at 5.01 µM, stronger effect = higher value", "values": [{"molecule": "Cc1noc(C)c1NC(=O)Nc1ccc2c(c1)CC(=O)N([C@H](C)CO)C[C@@H](C)[C@@H](CN(C)Cc1ccc(C(F)(F)F)cc1)O2", "activity score (inhibition)": "-9.04%"}, {"molecule": "C[C@@H]1CN([C@H](C)CO)C(=O)Cc2cc(NC(=O)Cc3ccccc3)ccc2O[C@H]1CN(C)Cc1ccc(Oc2ccccc2)cc1", "activity score (inhibition)": "42.5%"}, {"molecule": "COc1ccc(NC(=O)Nc2ccc3c(c2)C(=O)N([C@@H](C)CO)C[C@H](C)[C@@H](CN(C)S(=O)(=O)c2ccc(Cl)cc2)O3)cc1", "activity score (inhibition)": "16.5%"}, {"molecule": "O=C(O)c1cccc(/C=N/NC(=O)c2cccc(C(=O)NO)c2)c1", "activity score (inhibition)": "-15.8%"}, {"molecule": "C[C@@H]1CN([C@@H](C)CO)C(=O)c2cccc(NC(=O)C3CCOCC3)c2O[C@H]1CN(C)C(=O)NC1CCCCC1", "activity score (inhibition)": "2.53%"}, {"molecule": "C[C@@H]1CN([C@H](C)CO)C(=O)Cc2cc(NC(=O)Nc3cccc4ccccc34)ccc2O[C@@H]1CN(C)Cc1ccc(C(=O)O)cc1", "activity score (inhibition)": "-16%"}, {"molecule": "C[C@@H]1CN([C@H](C)CO)C(=O)Cc2cc(NC(=O)Nc3ccccc3)ccc2O[C@@H]1CN(C)Cc1ccc(C(F)(F)F)cc1", "activity score (inhibition)": "14.2%"}, {"molecule": "C[C@@H]1CN([C@H](C)CO)C(=O)c2cccc(NC(=O)C3CC3)c2O[C@@H]1CN(C)C(=O)Nc1ccccc1", "activity score (inhibition)": "-22.6%"}, {"molecule": "O=C(N/N=C/c1ccc(O)cc1Br)c1ccccc1O", "activity score (inhibition)": "-10.3%"}, {"molecule": "C[C@H](CO)N1C[C@H](C)[C@H](CN(C)C(=O)Nc2ccc(F)cc2)Oc2ncc(-c3cc4ccccc4o3)cc2C1=O", "activity score (inhibition)": "78.2% (active)"}, {"molecule": "Cc1ccc(S(=O)(=O)N(C)C[C@@H]2Oc3ncc(-c4cc5ccccc5o4)cc3C(=O)N([C@H](C)CO)C[C@@H]2C)cc1", "activity score (inhibition)": "76.5% (active)"}, {"molecule": "Cc1ccc(S(=O)(=O)Nc2ccc3c(c2)CC(=O)N([C@@H](C)CO)C[C@@H](C)[C@@H](CN(C)S(=O)(=O)c2ccccc2)O3)cc1", "activity score (inhibition)": "52%"}, {"molecule": "C[C@@H]1CN([C@H](C)CO)C(=O)c2cc(NS(=O)(=O)c3cn(C)cn3)ccc2O[C@@H]1CN(C)Cc1ccc(C(=O)Nc2ccccc2N)cc1", "activity score (inhibition)": "3.44%"}, {"molecule": "C[C@H](CO)N1C[C@H](C)[C@H](CN(C)Cc2ccc(C(=O)Nc3ccccc3N)cc2)Oc2ccc(NS(C)(=O)=O)cc2C1=O", "activity score (inhibition)": "16%"}, {"molecule": "C[C@H](CO)N1C[C@H](C)[C@H](CN(C)C(=O)Nc2ccc(F)cc2)Oc2ccc(NC(=O)Cc3cn(C)c4ccccc34)cc2CC1=O", "activity score (inhibition)": "-2.27%"}, {"molecule": "CNC[C@@H]1Oc2c(NC(=O)Nc3ccc(OC)cc3)cccc2C(=O)N([C@@H](C)CO)C[C@@H]1C", "activity score (inhibition)": "-23.4%"}, {"molecule": "C[C@@H]1CN([C@H](C)CO)C(=O)c2cccc(NC(=O)Nc3ccc(F)cc3)c2O[C@@H]1CN(C)Cc1ccc(C(F)(F)F)cc1", "activity score (inhibition)": "-18.6%"}, {"molecule": "C[C@H](CO)N1C[C@H](C)[C@H](CN(C)Cc2ccccc2)Oc2ncc(-c3ccccc3)cc2C1=O", "activity score (inhibition)": "-4.22%"}, {"molecule": "O=C(NO)c1cccc(C(=O)N/N=C/c2cccnc2Cl)c1", "activity score (inhibition)": "1.22%"}, {"molecule": "C[C@H]1CN([C@@H](C)CO)C(=O)Cc2cc(NC(=O)C3CC3)ccc2O[C@@H]1CN(C)C(=O)NC1CCCCC1", "activity score (inhibition)": "-11%"}, {"molecule": "C[C@H](CO)N1C[C@H](C)[C@H](CN(C)C(=O)Nc2ccc3c(c2)OCO3)Oc2ccc(NS(=O)(=O)c3ccc(Cl)cc3)cc2CC1=O", "activity score (inhibition)": "-5.11%"}, {"molecule": "C[C@H](CO)N1C[C@H](C)[C@H](CN(C)Cc2ccc(C(=O)Nc3ccccc3N)cc2)Oc2ccc(NC(=O)Nc3ccccc3)cc2CC1=O", "activity score (inhibition)": "48.5%"}, {"molecule": "Cc1ccc(S(=O)(=O)N(C)C[C@H]2Oc3ccc(NS(=O)(=O)c4ccccc4)cc3CC(=O)N([C@@H](C)CO)C[C@H]2C)cc1", "activity score (inhibition)": "57.7% (active)"}, {"molecule": "CC(C)NC(=O)Nc1ccc2c(c1)CC(=O)N([C@H](C)CO)C[C@@H](C)[C@@H](CN(C)Cc1ccc(C(=O)Nc3ccccc3N)cc1)O2", "activity score (inhibition)": "52.3%"}, {"molecule": "CC(C)NC(=O)Nc1cccc2c1O[C@H](CN(C)CC1CCCCC1)[C@H](C)CN([C@H](C)CO)C2=O", "activity score (inhibition)": "-12%"}, {"molecule": "C[C@H]1CN([C@@H](C)CO)C(=O)Cc2cc(NC(=O)Nc3cccc4ccccc34)ccc2O[C@H]1CN(C)CC1CC1", "activity score (inhibition)": "-24.3%"}, {"molecule": "COc1ccc(S(=O)(=O)N(C)C[C@H]2Oc3ccc(NS(=O)(=O)c4c(C)noc4C)cc3CC(=O)N([C@@H](C)CO)C[C@H]2C)cc1", "activity score (inhibition)": "-2.67%"}, {"molecule": "C[C@@H]1CN([C@H](C)CO)C(=O)CCCn2cc(nn2)CO[C@H]1CN(C)S(C)(=O)=O", "activity score (inhibition)": "-20.6%"}, {"molecule": "C[C@H](CO)N1C[C@H](C)[C@@H](CN(C)Cc2ccc(C(=O)Nc3ccccc3N)cc2)Oc2c(NC(=O)c3ccc(-c4nccs4)cc3)cccc2C1=O", "activity score (inhibition)": "64% (active)"}, {"molecule": "COc1ccc(NC(=O)Nc2ccc3c(c2)CC(=O)N([C@H](C)CO)C[C@H](C)[C@H](CN(C)S(=O)(=O)c2ccccc2)O3)cc1", "activity score (inhibition)": "-4.14%"}, {"molecule": "C[C@@H]1CCCCO[C@H](CN(C)Cc2ccncc2)[C@@H](C)CN([C@H](C)CO)C(=O)c2cc(NC(=O)CCCN(C)C)ccc2O1", "activity score (inhibition)": "-8.02%"}, {"molecule": "C[C@H](CO)N1C[C@H](C)[C@@H](CN(C)Cc2ccc(C(F)(F)F)cc2)Oc2c(NC(=O)NC3CCCCC3)cccc2C1=O", "activity score (inhibition)": "78.1% (active)"}, {"molecule": "C[C@H]1CN([C@@H](C)CO)C(=O)c2cccc(NC(=O)c3ccc(-c4nccs4)cc3)c2O[C@@H]1CN(C)C(=O)Nc1ccc(C(F)(F)F)cc1", "activity score (inhibition)": "-8.3%"}, {"molecule": "C[C@@H]1CN([C@@H](C)CO)C(=O)c2cccc(NC(=O)Nc3ccc4c(c3)OCO4)c2O[C@H]1CN(C)C(=O)Nc1cccc2ccccc12", "activity score (inhibition)": "-8.82%"}, {"molecule": "C[C@H](CO)N1C[C@H](C)[C@H](CN(C)S(=O)(=O)c2cn(C)cn2)Oc2c(NC(=O)c3ccc(-c4nccs4)cc3)cccc2C1=O", "activity score (inhibition)": "-7.9%"}, {"molecule": "Cc1ccc(S(=O)(=O)Nc2ccc3c(c2)CC(=O)N([C@@H](C)CO)C[C@H](C)[C@H](CN(C)Cc2ccccc2)O3)cc1", "activity score (inhibition)": "12.2%"}, {"molecule": "CC(C)NC(=O)Nc1ccc2c(c1)C(=O)N([C@H](C)CO)C[C@H](C)[C@H](CN(C)Cc1ccc(C(=O)O)cc1)OCCCC[C@@H](C)O2", "activity score (inhibition)": "-25.6%"}]}]}
